Mcl-1 Bim block: inhibitors of Bim peptide binding to Mcl-1, primary screen, biochemical, bead-based flow cytometry, multiplex | Induced myeloid leukemia cell differentiation protein Mcl-1 (Homo sapiens), Q07820 | Bim peptide-Mcl-1 binding | inhibition, % at 10 µM | 190,000 compounds, 0.1% hits; in the data active = inhibition above about 40%;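 note: 0% = no compound tracer wells and 100% = peptide blocker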
Target sequence (Q07820 whole entry, looked up): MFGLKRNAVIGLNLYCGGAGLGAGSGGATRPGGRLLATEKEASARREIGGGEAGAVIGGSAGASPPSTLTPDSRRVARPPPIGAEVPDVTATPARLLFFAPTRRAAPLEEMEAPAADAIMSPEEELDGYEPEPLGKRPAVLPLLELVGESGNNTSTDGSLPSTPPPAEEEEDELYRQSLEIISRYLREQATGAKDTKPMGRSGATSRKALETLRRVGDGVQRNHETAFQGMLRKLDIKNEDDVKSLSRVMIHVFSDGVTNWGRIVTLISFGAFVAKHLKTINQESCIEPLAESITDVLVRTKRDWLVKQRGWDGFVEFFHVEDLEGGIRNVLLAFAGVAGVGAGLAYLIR
GLD-1 TGE inh: GLD-1/TGE RNA complex disruptors, primary screen, biochemical, fluorescence polarization. Female germline-specific tumor suppressor gld-1 (Caenorhabditis elegans), Q17339. purified GLD-1 + fluorescein TGE RNA. inhibition, % at 5.96 µM. 320,000 compounds, 0.44% hits. AID 2280, 2010;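 active = percent inhibition above a per-plate cutoff, the plate mean of test compounds plus 3 SD, cut at about 30% in these data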;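 note: 0% = DMSO wells with GLD-1 and probe and 100% = wells lacking GLD-1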
Mcl1-Bid inh: Mcl-1/Bid binding inhibitors, primary screen, biochemical, TR-FRET, 1536-well. Induced myeloid leukemia cell differentiation protein Mcl-1 (Homo sapiens), Q07820. TR-FRET Mcl-1/Bid-Dy647 peptide binding. inhibition, % at 21.7 µM. 220,000 compounds, 0.97% hits;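 active = compounds that cut the binding signal by more than half at the single screening dose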;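 note: His-tagged Mcl-1 with europium anti-His antibody binding Bid BH3 peptide; 0% = Mcl-1 plus peptide wells and 100% = peptide-only wells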
Bcl-xL primary: inhibitors of human Bcl-xL, primary screen, biochemical, fluorescence polarization, HTS | 320,000 compounds, 0.7% hits | Bcl-2-like protein 1 (Homo sapiens), Q07817 | GST-Bcl-xL / FITC-Bim BH3 peptide fluorescence polarization | inhibition, % at 10.9 µM;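 active = inhibition above the mean of all tested compounds plus 3 SD, cutoff set per campaign, cut at about 30% in these data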;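 note: 0% = DMSO wells and 100% = unlabeled Bim-BH3 peptide competitor; inhibitors lower millipolarization by displacing the labeled peptide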
MCL1 BIM primary: inhibitors of MCL1 binding to BIM-BH3, primary screen, biochemical, fluorescence polarization. 320,000 compounds, 0.68% hits. GST-MCL1 / FITC-Bim-BH3 fluorescence polarization. inhibition, % at 10.9 µM. Induced myeloid leukemia cell differentiation protein Mcl-1 (Homo sapiens), Q07820;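 active = inhibition above the mean inhibition of all tested compounds plus 3 SD, set per campaign, cut at about 40% in these data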;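 note: 0% = DMSO wells and 100% = unlabeled Bim-BH3 peptide control; higher means more loss of mP so more displacement of Bim peptide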
Mcl1-Noxa inh: Mcl-1/Noxa binding inhibitors, primary screen, biochemical, TR-FRET, 1536-well. Induced myeloid leukemia cell differentiation protein Mcl-1 (Homo sapiens), Q07820. TR-FRET Mcl-1/Noxa peptide binding, 2 h. inhibition, % at 21.7 µM. 220,000 compounds, 1.5% hits. AID 1022, 2008;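 active = compounds that cut the protein-peptide binding signal by more than 50% relative to plate controls in a single-dose test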;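 note: His-tagged Mcl-1 with rhodamine Noxa BH3 peptide and terbium anti-His antibody; 0% = Mcl-1 plus Noxa peptide wells and 100% = peptide-only wells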
Active calls of the source: *; x = no result given. Sampled rows, rich in hits. Any-hit rate of the full collection: about 2.3%.

SMILES | Mcl-1 Bim block | GLD-1 TGE inh | Mcl1-Bid inh | Bcl-xL primary | MCL1 BIM primary | Mcl1-Noxa inh
Cn1c(N)c(-c2ccccc2)c2ccc([N+](=O)[O-])cc2c1=O | x | -26.5 | x | -35.9 | -91.8 | x
CC1(C)Cc2c(ccc3ccccc23)/C(=C/C(=O)N2CCCCC2)N1 | 42.0* | 4.9 | -42.6 | 7.3 | 11.6 | 22.3
COc1cc(/C=N/NC(=O)CCOc2ccccc2C)cc(Br)c1O | -1.0 | -7.1 | -29.6 | 1.0 | 11.9 | 66.8*
COc1ccc(-c2csc(NC(=S)NC(=O)/C=C/c3ccco3)n2)cc1Br | x | 7.2 | 7.7 | -0.5 | 4.5 | 65.7*
O=C(NCCC1CCCCN1S(=O)(=O)c1ccc(F)cc1)C(=O)NCC1CCCO1 (stereo unspecified) | x | 2.5 | x | 3.3 | -0.9 | x
CC(=O)Nc1ccc(NC(=O)CSc2nnc(C3CC3)n2C)cc1 | 4.0 | -3.3 | 3.3 | 5.8 | 2.3 | 13.8
O=C(Nc1ccc(F)cc1)c1cccc2c1C(=O)N(CC1CCCO1)C2 (stereo unspecified) | x | 3.5 | x | -1.0 | -6.3 | x
O=C(NCCCNC(=O)c1cnccn1)c1ccc(Br)cc1 | x | -6.8 | x | 3.1 | 3.0 | x
Nc1nc(Cl)cc(N2CCCC2)n1 | 3.0 | 2.7 | -26.2 | 4.2 | 1.2 | 2.9
COc1ccc(C(=O)NNC2=Nc3cccc4cccc2c34)cc1 | 0.0 | -3.1 | -7.2 | -4.5 | -5.1 | 0.6
COCCn1c(=S)[nH]c2sc3c(c2c1=O)CCC(C)C3 (stereo unspecified) | x | 4.9 | x | 2.9 | 3.8 | x
O=C(CCn1c(=O)sc2ccccc21)NC1CCCCC1 | x | -4.3 | x | 6.0 | 5.7 | x
CC(=O)OCCn1c(C)[n+](CCOC(C)=O)c2cc(Cl)c(Cl)cc21 | -5.0 | 0.8 | 3.4 | -15.7 | -24.7 | 22.4
O=C(O)/C=C/C(=O)N1CCc2ccccc21 | 1.0 | 4.1 | -44.6 | 4.3 | -0.5 | 1.2
O=C(O)CCc1ccc(-c2ccc(Br)cc2)n1Cc1ccco1 | 0.0 | 3.2 | -36.6 | 1.8 | 6.8 | 51.5*
Cc1ccc(C(=O)CSc2nc(O)cc(=O)[nH]2)cc1C | x | -4.5 | x | -0.3 | 3.9 | x
Oc1ccc(Br)cc1-c1cc(-c2ccco2)[nH]n1 | -3.0 | -0.4 | 2.5 | -3.8 | -9.9 | 63.9*
O=C(Cc1cc2ccccc2o1)NCc1ccc(F)cc1 | x | -5.6 | x | -0.2 | -3.1 | x
CCc1c(C)sc(NC(=O)CC#N)c1C#N | 1.0 | 0.4 | -80.7 | 11.6 | 13.3 | 61.8*
O=C(OCCN1C(=O)c2cccc3c(N4CCOCC4)ccc(c23)C1=O)c1ccccc1Cl | 2.0 | 19.2 | -11.8 | 25.1 | -8.9 | -144.9
CCOC(=O)c1nnc(-c2ccc(C)cc2)nc1Sc1ccc(Cl)cc1 | 1.0 | -6.7 | 54.9* | 2.0 | 7.6 | -9.4
Cc1ccc(NC(=O)Cn2c(O)c(N=NC(=O)c3ccncc3)c3ccccc32)cc1 | -3.0 | 2.0 | 26.8 | 3.0 | 3.6 | 39.4
COc1cccc(C(=O)OCC(=O)c2ccc(Br)s2)c1OC | x | 3.4 | x | -1.6 | -6.1 | x
COc1ccc(-c2cc(C(=O)NCC3CCCO3)on2)cc1OC (stereo unspecified) | x | 6.9 | x | 34.0* | 0.7 | x
Nc1nc(Cl)cc(N2CCC(c3cc(-c4ccc(Cl)cc4Cl)n[nH]3)CC2)n1 | 1.0 | -2.7 | -3.8 | 1.6 | -4.1 | 65.9*
CCN(c1ccc(NC(=O)COC(=O)c2ccc(C)s2)cc1)C(C)C | -1.0 | 3.6 | -8.2 | -2.8 | -6.4 | 62.6*
O=C(CN1C(=O)/C(=C2\SC(=S)N(C3CCS(=O)(=O)C3)C2=O)c2ccccc21)Nc1ccccc1 (stereo unspecified) | -3.0 | -2.2 | 99.1* | 21.0 | 11.3 | 120.7*
CCC(=O)N1c2ccc(S(=O)(=O)CCC(=O)N3CCN(c4ccccc4F)CC3)cc2CC1C (stereo unspecified) | x | -0.3 | x | 0.4 | 2.5 | x
COc1ccccc1N1CCN(CC(=O)c2c(C)[nH]c3ccccc23)CC1 | -2.0 | 0.2 | 75.7* | -1.8 | -5.4 | -8.5
